Sampled rows, rich in hits. Any-hit rate of the full collection: about 19%.
TDP1 cell CPT = growth inhibition of DT40 Tdp1-/-;hTDP1 cells with camptothecin (screen for TDP1 inhibitors) | chicken DT40 Tdp1-/-;hTDP1 cells + 20 nM CPT, ATP luminescence, 48 h | Potency, µM (doses to about 46.2 µM), inactives show at the highest dose activity change, negative = growth inhibition, usual class: inhibitors | actives 12% (n = 420,000) | AID 686979; note: potency is the fitted concentration of half-maximal effect; nearly all actives have a fitted effect of over 55% in size
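Chicken DT40 Tdp1-/- cells stably complemented with human TDP1 were seeded at 400 cells/well in medium containing 20 nM camptothecin, exposed to pin-transferred compounds, and grown at 37 °C for at least 48 hr. Viability was read as ATP luminescence.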
DT40 TDP1 no CPT = qHTS for Inhibitors of human tyrosyl-DNA phosphodiesterase 1 (TDP1): qHTS in cells in absence of CPT | actives 15% (n = 420,000) | DT40 Tdp1-/- hTDP1 cells, no CPT, ATP luminescence, 48 h | Potency, µM (doses to about 46.2 µM), for the others: at the highest dose activity change, negative = growth inhibition, most hits filed as inhibitors | AID 686978, 2013; note: potency is the fitted concentration of half-maximal effect; nearly all actives have a fitted effect of over 55% in size
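Camptothecin absent (DMSO only). Human TDP1-complemented DT40 knockout cells, 400 cells/well, 37 °C for minimum 48 hr; ATP measured via CellTiter-Glo, 30 min dark incubation, luminescence.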
IL1B secr inh = inflammasome signaling inhibition, IL-1 beta readout | THP-1 LPS/ATP IL-1B secretion, AlphaLISA, 16 h; stronger effect = lower value | activity change, % at 57.5 µM | actives 4.7% (n = 360,000); in the data active = activity change below about -50%; inconclusive = mostly about -30% to -49%
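Secreted IL-1B measured by AlphaLISA bead assay after 16 h compound exposure of THP-1 cells; compounds (final up to 57.5 uM) added 1 h before LPS (250 ng/mL) and ATP (1.25 mM) stimulation; lower signal means less secretion.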
HT1080 IDH1KD tx = HT-1080 IDH1 knockdown cell toxicity (counter line); actives 2% (n = 360,000); Potency, µM (doses to about 46.1 µM), for inactives: at the highest dose activity, negative = toxicity, usual class: cytotoxic; HT-1080 IDH1 knockdown viability, ATP luminescence, 48 h;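 note: potency is the fitted concentration of half-maximal effect; 0% = DMSO wells and -100% = cell-free medium wells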
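% activity derives from luminescence (CellTiter-Glo), normalised to DMSO and no-cell wells. HT-1080-IDH1KD cells, 750/well, had 48 h compound exposure at 37 °C.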
HT1080-NT tox = kills 2HG-producing HT-1080-NT fibrosarcoma cells; AID 686970; HT-1080-NT fibrosarcoma viability, CellTiter-Glo ATP luminescence, 48 h; Potency, µM (titrated, usually from 46.1 µM), without a hit: at the highest dose activity, negative = less viability, most hits filed as cytotoxic; actives 1.6% (n = 360,000);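 note: NT is the 2HG producing partner of a matched IDH1 knockdown line; potency is the fitted concentration of half-maximal effect; 0% = DMSO-treated cells and -100% = media-only wells without cells; nearly all actives have a fitted effect of over 55% in size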
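Toxicity toward the 2HG-producing NT line was scored as %Activity, normalised to DMSO and no-cell wells, from CellTiter-Glo luminescence after 48 hours' treatment.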
* = called active by the depositor; ? = inconclusive; / = no result shown; [ ] = another dose, or the depositor's remark. Unless noted, calls come from the whole dose curve; as a rule, active = well fitted curve in the direction sought with a large enough effect; inconclusive = small, poorly fitted or top-dose-only effect, or another doubt; inactive = no such curve, though single readings can be large; an effect the other way counts as inactive or inconclusive. Unless noted, % is set by controls: 0 for no effect and ±100 for the full control effect.

SMILES	TDP1 cell CPT	DT40 TDP1 no CPT	IL1B secr inh	HT1080 IDH1KD tx	HT1080-NT tox
COc1ccc(/C=C/C(=O)N(C)C2CCS(=O)(=O)C2)cc1 (centres undefined)	-16.2%	-9.0%	15.9	12.1%	15.4%
COc1cc(CN2C[C@@H](CO)O[C@@H](n3cnc4c(N5CCCC5)ncnc43)C2)cc(OC)c1OC	-7.5%	-20.1%	-16.1	0.0%	?
O=C(NCc1ccc(F)cc1)c1ccc2c(Cl)c3c(nc2c1)CCCC3	?	16.4µM*	/	/	/
COc1cccc(CNC(=O)N2CCN(c3ccccc3)CC2)c1	4.0%	?	-4.5	13.4%	10.4%
CCOC(=O)C1CCCCN1Cc1cccc(Oc2ccccc2)c1 (centres undefined)	-4.6%	?	-4.7	8.6%	14.2%
O=C(c1ccc2c(=O)n3c(nc2c1)CCCCC3)N1CCN(c2ccccc2)CC1	?	?	-1.5	16.6%	24.5%
CCc1c(C)c2ccc(O)c(CN3CCCC3)c2oc1=O	7.5%	-13.5%	-7.6	5.8%	10.6%
CCOC(=O)c1c(NC(=O)c2nc(S(C)(=O)=O)ncc2Cl)sc(C(C)=O)c1C	0.581µM*	0.92µM*	/	/	/
COc1ccc(C2CC(=O)c3c([nH]c(C(=O)OC(C)C)c3C)C2)cc1OC (centres undefined)	23.1µM*	20.6µM*	11.0	-0.2%	0.4%
O=C(O)c1ccc(S(=O)(=O)N(Cc2ccccc2)C2CCCCC2)cc1	-15.8%	2.3%	1.4	-3.4%	-1.8%
Cc1ccc(Cn2c(=N)n(CC(=O)c3ccc([N+](=O)[O-])cc3)c3ccccc32)cc1	4.61µM*	2.91µM*	-102.5*	-13.5%	-3.2%
COc1cc(OC)c(N(C)S(=O)(=O)c2cccc(C(=O)OCC(=O)N(C)Cc3ccccc3)c2)cc1Cl	16.4µM*	23.1µM*	0.0	0.6%	-8.1%
Cc1occc1-c1nnc(SCC(=O)Nc2ccccc2)n1C	-11.1%	-1.4%	-13.4	29.2%	22.2%
CCOC(=O)C1=C(CS(=O)(=O)c2c(C)cc(C)cc2C)NC(=O)NC1c1cccc(OC)c1 (centres undefined)	-15.0%	?	/	/	/
COc1ccc(C(=O)C2CCCN(C(=O)c3cccc(N4CCCC4=O)c3)C2)cc1OC (centres undefined)	-4.2%	-3.2%	-14.4	1.5%	-6.8%
COc1ccc(-c2coc3c(C(=O)Nc4ccc(OC)nc4)cccc23)c(C)c1	18.4µM*	20.6µM*	-17.4	?	?
O=C(Cn1c(=O)n(Cc2cccs2)c(=O)c2cccnc21)Nc1ccccc1F	-6.7%	2.0%	/	/	/
O=C1/C(=C\c2ccccc2)SC(=S)N1CCC(=O)N1CCCCC1CCO (centres undefined)	?	?	?	-14.0%	-3.1%
CC(C)(C)OC(=O)N1CCC(c2c(C(=O)Nc3ccc4c(c3)OCCO4)cnn2-c2ccccc2)CC1	23.1µM*	18.4µM*	/	/	/
CCCCCCCCCCCCCCCCCC(=O)OCCO	?	-40.1%	/	/	/
Clc1cccc[n+]1CCCCCC[n+]1ccccc1Cl	35.5µM*	-98.5%	/	/	/
Cc1ccc(/C=N/NC(=O)c2cc3c(ccc4ccccc43)o2)o1	?	?	-61.4*	-4.0%	19.1%
Nc1nc2c(ncn2-c2ccccc2)c(=O)[nH]1	-5.4%	1.7%	9.2	-2.0%	-3.7%
Cc1ccccc1-c1ccc(/C=C2/SC(N3CCOCC3)=NC2=O)o1	2.91µM*	7.31µM*	-75.5*	?	-24.4%
C/C(=N\NC(=O)c1nnn(-c2nonc2N)c1CN(C)c1ccccc1)c1ccccn1	4.61µM*	4.61µM*	80.2	?	?
C=CCNCc1ccc(C(=O)NCCCCCCC)cc1[N+](=O)[O-]	?	18.4µM*	-1.8	13.6%	-3.3%
CC(C)(C)NC(=O)CSC(=Nc1cccc(F)c1)NC#N	?	?	-96.7*	-8.3%	0.5%

Source: PubChem BioAssay
